The nature of test [1]: inhibitors of TNFa-induced NFkB p65 translocation, primary screen, imaging, HUVEC, MLSMR starter and 10KST1 sets (AID 438;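 active = inhibition above 20% together with a positive visual image hit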;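 also: compound added about 3h40 before a 20 min TNFalpha stimulation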;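 as to inhibition: signal is the nuclear over cytoplasmic p65 intensity ratio per well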). The settings on record: HUVEC TNFa-induced p65 nuclear translocation; cell count: measured here: nuclei count (cytotoxicity indicator), at 2.08 µM; inhibition: at 2 µM, stronger effect = higher value, 0% TNFa-plus-vehicle, 100% no-TNFa wells.
A short description of test [2]: inhibitors of mutant huntingtin aggregation, primary screen, imaging, exon1htt(103Q)mCFP cells, high-content imaging (AID 483;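 active = visual image review flags a hit and inhibition of aggregation exceeds 20%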;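 also: compound exposure lasted 3 days before fixation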;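 as to nuclei count: percent of the per-plate median nuclei count of sample wells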). Conditions: exon1htt(103Q)mCFP cell line, aggregate imaging, at 2 µM; inhibition of aggregation: stronger effect = higher value; nuclei count: measured here: cell count, toxicity.
The nature of test [3]: inhibitors of E-selectin induction by TNFa, primary screen, imaging, HUVEC, immunofluorescence, MLSMR starter and 10KST1 sets (AID 487;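 active = visually confirmed hit in the image check and inhibition above 20%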;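 as to inhibition: signal is fraction of cell area covered by stained E-selectin grains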;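 as to nuclei count: 100% = median nuclei count of all wells on the same plate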). Conditions: HUVEC TNFalpha-induced E-selectin immunofluorescence imaging, at 2 µM; inhibition: stronger effect = higher value; nuclei count: measured here: cell number, toxicity.
In test [4] the target is Voltage-gated potassium channel subunit beta-2 (Rattus norvegicus) (UniProt P62483). Nature of the test: KvBeta enzyme negative modulators, primary screen, biochemical, NADPH fluorescence (AID 622;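 active = fluorescence slope higher than the sample average by over 3 SD, cut at about -0.22 in these data, passing the limit was not always enough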;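 also: slope of raw intensity against log time taken from 70 to 1610 s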). The settings on record: recombinant KvBeta, 4-cyanobenzaldehyde reduction, at 10 µM, stronger effect = higher value.
Chain of Voltage-gated potassium channel subunit beta-2 (Rattus norvegicus) (P62483 whole entry, looked up): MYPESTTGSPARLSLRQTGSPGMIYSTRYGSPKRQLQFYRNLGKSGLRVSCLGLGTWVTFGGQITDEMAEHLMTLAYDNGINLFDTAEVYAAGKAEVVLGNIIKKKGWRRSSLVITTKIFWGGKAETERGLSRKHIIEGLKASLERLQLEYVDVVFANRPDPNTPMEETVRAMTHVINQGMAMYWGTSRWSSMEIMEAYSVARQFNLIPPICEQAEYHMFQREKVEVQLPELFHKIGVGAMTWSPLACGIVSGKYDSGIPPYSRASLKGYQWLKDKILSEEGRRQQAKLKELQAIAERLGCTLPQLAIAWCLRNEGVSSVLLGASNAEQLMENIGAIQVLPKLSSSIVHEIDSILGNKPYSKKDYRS
The target is the same in test [5]. As to the kind of experiment: KvBeta positive modulators, primary screen, biochemical, NADPH fluorescence (AID 623;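 active = NADPH fluorescence slope more negative than the mean of all samples by about 3 SD, 99.7% confidence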;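 also: fluorescence intensity change per second fitted from 20 to 320 s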). Conditions: Recombinant KvBeta, NADPH fluorescence decrease slope, 10 min; at 10 µM; stronger effect = lower value.
For test [6], the target named is Alpha-2C adrenergic receptor (Homo sapiens) (UniProt P18825). As to the kind of experiment: modulators of alpha2C/GIRK thallium flux, primary screen, cell-based, HEK293 alpha2C/GIRK1/2 (AID 624;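 active = fluorescence slope after compound addition differing from the mean of all screened samples at 99.7% confidence, in either direction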;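 also: slope of fluorescence ratio to pre-addition baseline per second over 15 to 24 s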). Conditions: thallium flux BTC fluorescence, at 10 µM, actives lie on both sides.
Chain of Alpha-2C adrenergic receptor (Homo sapiens) (P18825 whole entry, looked up): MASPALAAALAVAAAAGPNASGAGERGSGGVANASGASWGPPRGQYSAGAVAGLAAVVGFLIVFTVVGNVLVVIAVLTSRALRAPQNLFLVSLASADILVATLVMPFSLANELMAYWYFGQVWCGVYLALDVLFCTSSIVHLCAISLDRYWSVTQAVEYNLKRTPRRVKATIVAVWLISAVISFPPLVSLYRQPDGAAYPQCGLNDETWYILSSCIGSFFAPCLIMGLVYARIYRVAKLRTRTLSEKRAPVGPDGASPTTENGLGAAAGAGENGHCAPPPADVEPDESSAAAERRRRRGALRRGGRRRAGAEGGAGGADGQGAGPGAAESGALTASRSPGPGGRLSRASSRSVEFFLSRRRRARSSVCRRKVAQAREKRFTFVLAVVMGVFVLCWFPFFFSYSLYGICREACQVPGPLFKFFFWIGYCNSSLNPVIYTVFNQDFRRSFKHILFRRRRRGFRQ
The nature of test [7]: inhibitors of Sendai virus-induced IRF3 signaling, primary screen, TLR/RLR signaling modifier project, cell-based, Sendai virus stimulus, luciferase, 10K MLSCN set (AID 602276).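 Also: firefly luciferase from ISG56 promoter only with Renilla not read in this screen; 0% = Sendai virus plus DMSO and 100% = medium plus DMSO without virus.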 The settings on record: HEK293 RL24 IRF3 luciferase reporter, at 10 µM, stronger effect = higher value.
Test [8] is described as follows: inhibitors of poly I:C-induced TLR3 signaling, primary screen, cell-based, poly I:C stimulus, luciferase, 10K MLSCN set (AID 602277;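 active = inhibition of the reporter signal at or above 50%; inactive = inhibition below 50%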). Conditions: HEK293-TLR3 RL24 IRF3 luciferase reporter, at 10 µM, stronger effect = higher value.

Activity calls are given as the source filed them.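 The calls were made as follows, unless noted: active = inhibition at or above 50% at 10 µM; inactive = inhibition below 50%.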

Consider `CCOc1ccc2[nH]cc(C(=O)N3CCN(CC)CC3)c(=O)c2c1`, for which the cell count in test [1] stood at 498. Further, the inhibition was -16.7% (inactive) in test [1], -18.9% (inactive) in test [3], -17.3% (inactive) in test [7] and -19.5% (inactive) in test [8]. Besides, the inhibition of aggregation in test [2] is 4.7% (inactive). The nuclei count in test [2] was found to be 77.2%; in test [3], 94.8%. For the same compound, the fluorescence slope in test [4] was -0.539 (inactive). Besides, the NADPH fluorescence slope in test [5] was 1.9e-05 (inactive). For the same compound, in test [6], the slope is 0.00496 (inactive).

As to `CC(=O)c1ccc(OCC(O)CN2CCN(Cc3ccc4c(c3)OCO4)CC2)cc1` (stereo not drawn), the cell count in test [1] is 522. In addition, the inhibition is 4.5% (inactive) in test [1], -33.9% (inactive) in test [3], 11.6% (inactive) in test [7] and 40.6% (inactive) in test [8]. For the same compound, the inhibition of aggregation in test [2] was -3.8% (inactive). Also, the results for the nuclei count in test [2] and in test [3] were 87.9% and 108%, respectively. The fluorescence slope in test [4] was -0.536 (inactive). Also, the NADPH fluorescence slope in test [5] was -4.2e-05 (inactive). Moreover, the slope in test [6] is 0.0062 (inactive).

With `CCc1c(C(=O)Nc2ncn(Cc3cccc(C)c3)n2)csc1C`, in test [1], the cell count amounted to 630. In addition, the inhibition in test [1] is 1.2% (inactive); in test [3], -66.7% (inactive); in test [7], 7.43% (inactive); in test [8] it was 15.5% (inactive). In addition, the inhibition of aggregation in test [2] was 2% (inactive). For the same compound, the nuclei count is 97.3% in test [2] and 110% in test [3]. Besides, the fluorescence slope in test [4] is -0.343 (inactive). Also, in test [5], the NADPH fluorescence slope was -4.3e-05 (inactive). Besides, the slope in test [6] was 0.00495 (inactive).

On to `CC(C)c1nnc(NC(=O)Cc2cccs2)s1`, for which the cell count in test [1] turned out to be 640. Moreover, the inhibition was 3.4% (inactive) in test [1], -47.3% (inactive) in test [3], 0.388% (inactive) in test [7] and 22.9% (inactive) in test [8]. Moreover, the inhibition of aggregation in test [2] was 8.9% (inactive). For the same compound, the nuclei count in test [2] worked out at 114%; in test [3], 105%. The fluorescence slope in test [4] is -0.513 (inactive). In addition, the NADPH fluorescence slope in test [5] is -1.8e-05 (inactive). In addition, in test [6], the slope was 0.00736 (inactive).

On to `CC(C)N(Cc1nc(-c2ccccc2)no1)C(=O)CCCN1C(=O)c2ccccc2C1=O`, for which the cell count in test [1] was found to be 475. Moreover, the inhibition in test [1] is -9.3% (inactive); in test [3], -78.3% (inactive); in test [7], 4.76% (inactive); in test [8], 3.27% (inactive). For the same compound, the inhibition of aggregation in test [2] was -7.3% (inactive). The values for the nuclei count in test [2] and in test [3] were 112% and 158%, respectively. Also, the fluorescence slope in test [4] was -0.53 (inactive). Besides, the NADPH fluorescence slope in test [5] is -8.9e-06 (inactive). In addition, in test [6], the slope was 0.00616 (inactive).

As for `COc1ccc(-c2noc(-c3ccccc3C(=O)Nc3cccnc3)n2)cc1`, the cell count in test [1] was 218. Further, the inhibition in test [1] was 6.7% (inactive); in test [3], -54.7% (inactive); in test [7] it was 12.1% (inactive); in test [8], 12.9% (inactive). Besides, the inhibition of aggregation in test [2] was 0.1% (inactive). Besides, the nuclei count in test [2] amounted to 87.6%; in test [3], 95.3%. In addition, the fluorescence slope in test [4] was -0.601 (inactive). Further, in test [5], the NADPH fluorescence slope is 1.8e-05 (inactive). The slope in test [6] was 0.00583 (inactive).

On to `COc1ccc(C)cc1NC(=O)CCN1CCCC1`, for which, in test [1], the cell count worked out at 257. The inhibition in test [1] is -1.2% (inactive); in test [3], 6.5% (inactive); in test [7], 15.3% (inactive); in test [8], 16.2% (inactive). In addition, in test [2], the inhibition of aggregation is 7.8% (inactive). The values for the nuclei count in test [2] and in test [3] were 87.6% and 109%, respectively. Besides, the fluorescence slope in test [4] was -0.442 (inactive). Also, the NADPH fluorescence slope in test [5] is -3.8e-06 (inactive). In addition, the slope in test [6] is 0.00559 (inactive).

For the compound `Cn1c(=O)[nH]c(=O)c2c1nc(N1CCCCC1)n2CCSc1ncccn1`, the cell count in test [1] is 637. Further, the inhibition is -11.8% (inactive) in test [1], -20.6% (inactive) in test [3], 10% (inactive) in test [7] and 25.5% (inactive) in test [8]. The inhibition of aggregation in test [2] was -16.6% (inactive). Moreover, the nuclei count in test [2] was 93%; in test [3], 122%. Further, the fluorescence slope in test [4] is -0.438 (inactive). Also, the NADPH fluorescence slope in test [5] was -6.7e-05 (inactive). Moreover, the slope in test [6] is 0.00492 (inactive).

For `O=C(NCC1CCCO1)c1ccc(N2CCCCC2)nc1` (stereo not drawn), in test [1], the cell count is 684. For the same compound, the inhibition was -11.2% (inactive) in test [1], -30.2% (inactive) in test [3], -7.44% (inactive) in test [7] and -103% (inactive) in test [8]. For the same compound, in test [2], the inhibition of aggregation was 1.5% (inactive). Moreover, the nuclei count came out at 99.7% in test [2] and 107% in test [3]. Moreover, the fluorescence slope in test [4] was -0.314 (inactive). Also, in test [5], the NADPH fluorescence slope is 2.7e-06 (inactive). Also, in test [6], the slope was 0.00663 (inactive).

As to `O=C(NS(=O)(=O)c1ccc(NC(=O)C2CCCO2)cc1)c1ccccc1` (stereo not drawn), the cell count in test [1] was 577. The inhibition was -6% (inactive) in test [1], -46.8% (inactive) in test [3], 11.4% (inactive) in test [7] and 17.7% (inactive) in test [8]. In addition, the inhibition of aggregation in test [2] was 2.1% (inactive). Further, the nuclei count in test [2] came out at 110%; in test [3] it was 125%. Besides, the fluorescence slope in test [4] was -0.328 (inactive). For the same compound, in test [5], the NADPH fluorescence slope is -5.2e-05 (inactive). For the same compound, the slope in test [6] was 0.00463 (inactive).

As for `CCOc1ccccc1-n1c(SCC(=O)NCc2ccco2)nnc1-c1ccncc1`, the cell count in test [1] was found to be 376. Also, the inhibition in test [1] was 8.9% (inactive); in test [3], 6% (inactive); in test [7], 7.96% (inactive); in test [8], 21.5% (inactive). Further, the inhibition of aggregation in test [2] was 6% (inactive). The results for the nuclei count in test [2] and in test [3] were 93% and 85.8%, respectively. For the same compound, in test [4], the fluorescence slope was -0.405 (inactive). For the same compound, the NADPH fluorescence slope in test [5] was 3.6e-05 (inactive). For the same compound, the slope in test [6] was 0.00499 (inactive).

In the case of `CCC(=O)N/C(N)=N/c1nc(C)c2cc(OC)ccc2n1`, the cell count in test [1] was 730. Further, the inhibition in test [1] is 10.7% (inactive); in test [3], 9.1% (inactive); in test [7], -62.4% (inactive); in test [8], -122% (inactive). In addition, in test [2], the inhibition of aggregation is -24.4% (inactive). Also, the nuclei count in test [2] turned out to be 95.9%; in test [3] it was 92.1%. Besides, the fluorescence slope in test [4] was -0.378 (inactive). Moreover, the NADPH fluorescence slope in test [5] was -1.1e-05 (inactive). In addition, the slope in test [6] is 0.00511 (inactive).

In the case of `C=CCNc1oc(-c2cccc3ccccc23)nc1C#N`, in test [1], the cell count came out at 365. The inhibition was -0.4% (inactive) in test [1], -110% (inactive) in test [3], -4.72% (inactive) in test [7] and -35.7% (inactive) in test [8]. The inhibition of aggregation in test [2] was 9.2% (inactive). The results for the nuclei count in test [2] and in test [3] were 98.8% and 97.4%, respectively. For the same compound, the fluorescence slope in test [4] was -0.0687 (active). The NADPH fluorescence slope in test [5] was 1.5e-06 (inactive). Further, in test [6], the slope was 0.00477 (inactive).

The values above are taken from PubChem BioAssay.
